Screens: PubChem, several laboratories
Mtb FBA inh: Mtb FBA enzyme inhibitors, primary screen, biochemical, fluorescence, strain H37Rv; purified M. tuberculosis FBA, fluorescence read-out; inhibition, % at 1 µM; actives 2.3% (n = 360,000); in the data active means inhibition above about 27%
Rv3671c protease: Rv3671c serine protease inhibitors, primary screen, biochemical, fluorescence polarization, M. tuberculosis H37Rv; inhibition, % at 5.96 µM; actives 0.048% (n = 320,000); AID 2606, 2010; in the data active means inhibition above about 38%;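 further: extracellular domain of Rv3671c used as enzyme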
Vc quorum ag: inducers of Vibrio cholerae quorum light production without autoinducers, primary screen, BH1578 luxS cqsA deficient, single point | V. cholerae BH1578 lux reporter, luminescence, 6 h | activation, % at 18.7 µM | actives 0.16% (n = 350,000) | AID 588436, 2011; in the data active means activation mostly above about 9.7%, no sharp cut-off
UGM FP inh: M. tuberculosis UGM enzyme inhibitors, primary screen, biochemical, fluorescence polarization, single point | inhibition, % at 10 µM | UDP-galactopyranose mutase (Mycobacterium tuberculosis (strain ATCC 25618 / H37Rv)), … | purified UGM, fluorescence polarization probe displacement | actives 0.06% (n = 320,000); in the data active means inhibition above about 10%, passing the limit was not always enough
Target sequence (P9WIQ1 whole entry, looked up): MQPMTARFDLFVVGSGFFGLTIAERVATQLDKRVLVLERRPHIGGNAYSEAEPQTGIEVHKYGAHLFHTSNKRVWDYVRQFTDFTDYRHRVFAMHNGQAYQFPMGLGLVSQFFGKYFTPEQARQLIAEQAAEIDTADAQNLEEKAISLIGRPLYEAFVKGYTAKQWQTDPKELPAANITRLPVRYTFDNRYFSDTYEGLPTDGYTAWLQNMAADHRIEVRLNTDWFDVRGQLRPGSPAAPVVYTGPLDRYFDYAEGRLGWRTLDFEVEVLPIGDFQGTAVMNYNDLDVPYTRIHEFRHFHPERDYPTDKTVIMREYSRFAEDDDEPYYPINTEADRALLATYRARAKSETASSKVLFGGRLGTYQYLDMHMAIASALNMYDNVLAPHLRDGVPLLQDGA
RecA intein inh: Mtb RecA intein splicing inhibitors, primary screen, biochemical, fluorescence, HTS; actives 0.75% (n = 290,000); Protein RecA (Mycobacterium tuberculosis (strain ATCC 25618 / H37Rv)), P9WHJ3; inhibition, % (no concentration beside the values); cell-free RecA intein splicing; in the data active means inhibition above about 30%
GDH-TPI counter: GDH-TPI coupling enzyme inhibitors, primary screen, artefact control for M. tuberculosis FBA inhibitor project, biochemical, absorbance, full deck; GDH-TPI coupled enzyme counterscreen, NADH absorbance; inhibition, % at 4.8 µM; actives 1.2% (n = 360,000); in the data active means inhibition above about 30%
Each line names hits and unclear results; the compound was inactive in the other large screens. A selection: hits, their analogues and other compounds. The true share with any hit is near 4.1%.

Cc1c(/C=N/NC(N)=O)c2ccccn2c1C(=O)c1ccncc1	GDH-TPI counter 56
CC(=O)c1sc(NC(=O)C2CC(=O)N(Cc3ccccc3)C2)nc1-c1ccccc1 (centres undefined)	none
N#C/C(=C\Nc1ccc2c(c1)OCCO2)C(=O)NCc1ccco1	GDH-TPI counter 44
O=C(/C=C\c1ccccc1)NCC(=O)N/N=C/c1ccc(O)cc1O	none
CN(C)c1ccc(/C=C2\SC(=O)N(CCc3nnc(N)s3)C2=O)cc1	GDH-TPI counter 32
O=c1c2nncn2c2cc(C(F)(F)F)ccc2n1CCNc1ncc(C(F)(F)F)cc1Cl	none
O=C1CS/C(=N/N=C/c2ccncc2)N1	none
O=C(NN=Cc1ccc2c(c1)CCC2)c1cccc([N+](=O)[O-])c1	none (no result: Rv3671c protease, UGM FP inh, RecA intein inh)
COc1ccc2oc(=O)c(-c3nc4ccccc4o3)cc2c1	none
C/C(=C\C=C\c1ccccc1)C(=O)c1c(C)cc(C)[nH]c1=O	GDH-TPI counter 47
COc1cc(-c2[nH]nc3c2C(c2ccoc2)C(C#N)=C(N)O3)cc(OC)c1OC (centres undefined)	none (no result: RecA intein inh)
Cc1ccc(S[C@@H](CCN2CC[C@H](C)CCC2=O)c2ccccc2)cc1	RecA intein inh 30
CC(C)Nc1ncnc2c1ncn2[C@H]1CN(Cc2cccs2)C[C@@H](CO)O1	none (no result: Rv3671c protease, UGM FP inh, RecA intein inh)
COC(=O)/C=C1\S/C(=N/N=C/c2ccc(Cl)cc2)NC1=O	GDH-TPI counter 35
CC1CCCC(NC(=O)NC(=O)CCl)C1C (centres undefined)	RecA intein inh 48
NC(=O)CC1(c2ccccc2)CCCCC1	none (no result: Rv3671c protease, UGM FP inh, RecA intein inh)
CCOC(=O)c1sc2c(c1C)C(c1cccs1)C1=C(CCCC1=O)N2 (centres undefined)	Mtb FBA inh active
O=C(NCCc1ccc(F)cc1)c1cccc2c1C(=O)c1ccc(N3CCC(Cc4ccccc4)CC3)cc1S2(=O)=O	UGM FP inh 11 (no result: RecA intein inh)
CCN(CC)C(=O)COC(=O)c1cc(-c2ccco2)nc2ccccc12	none (no result: Rv3671c protease, UGM FP inh)
O=C1[C@@H]2CSCN2C(=O)CN1Cc1c(F)cccc1Cl	none
Cc1cccc(N2CCN(C(=O)C3COc4ccccc4O3)CC2)c1C (centres undefined)	none
C/C(=N\Nc1ccc(F)cc1)c1ccc(N2CCOCC2)c(F)c1	none
Cc1ccc(/C=C/C(=O)OCC(=O)N(C)c2c(N)n(Cc3ccccc3)c(=O)[nH]c2=O)o1	GDH-TPI counter 38 (no result: Rv3671c protease, UGM FP inh, RecA intein inh)
CCOC(=O)C[n+]1ccc2c([nH]c3ccccc32)c1C	Mtb FBA inh 135
COc1ccc2nc(N(CCN(C)C)C(=O)/C=C/c3cccs3)sc2c1	GDH-TPI counter 32
O=C(O)c1cnn2c(C(F)(F)F)cc(-c3ccco3)nc12	GDH-TPI counter 39
CN(C(=O)COC(=O)c1ccccc1NC(=O)c1ccco1)C1CCS(=O)(=O)C1 (centres undefined)	none
CCN1CCN(Cc2c(O)ccc3c(C)cc(=O)oc23)CC1	Mtb FBA inh active
COc1cc(C2Nc3ccccc3NC3=C2C(=O)CC(c2ccc(OC)c(OC)c2)C3)ccc1O (centres undefined)	GDH-TPI counter 44
CC(=O)N1CCN(CCN=Cc2c(O)n(-c3ccc(F)cc3)c(=S)[nH]c2=O)CC1	none
CCCCCOc1ccc(C2NC(=O)NC2=O)cc1 (centres undefined)	none (no result: Vc quorum ag)
COC(=O)c1[nH]nc(-c2ccccc2)c1-c1ccccc1	none
COc1cc2oc3ccccc3c(=O)c2cc1OC	Mtb FBA inh active
COC1=C/C(=C/c2c(N)n3nc(CC(=O)N4CCCCC4)sc3nc2=O)C=CC1=O	GDH-TPI counter 34
COc1ccc(C(=O)c2sc(NC(C)C)nc2N)cc1OC	GDH-TPI counter 37 (no result: RecA intein inh)
COc1ccc(-c2cn3cccnc3n2)cc1F	Mtb FBA inh active
CCn1c(SCC(=O)OC)nnc1-c1ccncc1	none
CC(=Cc1cccs1)C(=O)c1ccccc1	GDH-TPI counter 32.4 (no result: Rv3671c protease, UGM FP inh, RecA intein inh)
CCCCOCCCNS(=O)(=O)c1ccccc1	none
COc1cc(/C=C/C(=O)OCC(=O)Nc2ccc([N+](=O)[O-])cc2)ccc1O	GDH-TPI counter 68.3
COCC(=O)N/N=C(\C)CC(=O)Nc1ccccc1C(N)=O	Mtb FBA inh 55.0
CN1OC[C@@H]2CN(C(=O)C(C)(C)C)[C@H](c3ccc(-c4cc5ccccc5o4)cc3)C[C@@H]21	none (no result: Rv3671c protease, UGM FP inh, RecA intein inh)
COc1ccc(Cl)cc1NC(=O)NN1CCN(C)CC1	none
CNc1ncnc2c1ncn2[C@H]1CN(Cc2cccc3ccccc23)C[C@@H](CO)O1	none (no result: Rv3671c protease, UGM FP inh, RecA intein inh)
C[C@H](NC(=O)COc1ccccc1)C(=O)OCC(=O)c1cc2ccccc2o1	none (no result: Rv3671c protease, UGM FP inh, RecA intein inh)
CCOc1ccc(Cl)cc1S(=O)(=O)N1CCCC1	none
O=C(O)COc1ccc(/C=C/c2nc3ccc([N+](=O)[O-])cc3s2)cc1	none
COc1ccc2oc3cc(Cl)ccc3c(=O)c2c1	none (no result: Rv3671c protease, Vc quorum ag, UGM FP inh, RecA intein inh, GDH-TPI counter)
COc1ccc(-c2cc3ccc(OCC(=O)NCC4CCC(C(=O)O)CC4)cc3oc2=O)cc1 (centres undefined)	Mtb FBA inh 178, GDH-TPI counter 42
Cc1cccc(NC2=C(Cl)C(=O)OC2OC(=O)c2ccco2)c1 (centres undefined)	RecA intein inh 42
COc1ccc(OC)c(-n2c(C)cc(/C=C3\C(=N)N4N=C(CC(=O)N5CCOCC5)SC4=NC3=O)c2C)c1	GDH-TPI counter 31
COC(=O)Cc1c(C)c2ccc(OCc3nn[nH]n3)c(C)c2oc1=O	Mtb FBA inh 159.9
CCc1ccc(C(=O)/C=C/Nc2ccc(S(=O)(=O)Nc3cnc4ccccc4n3)cc2)cc1	none
Cc1ccccc1-n1sc2cc(F)ccc2c1=O	none (no result: RecA intein inh)
COc1ccc(/C=N/N(C)c2cc(=O)n(C)c(=O)[nH]2)cc1OC	GDH-TPI counter 46
CCc1nc2ccc(C(=O)N3CCN(C(=O)c4ccco4)CC3)cn2c1N(C)C(=O)C1CCCCC1	none (no result: Rv3671c protease, UGM FP inh, RecA intein inh)
Cc1cccc(C(C(=O)NC2CCCCC2)N(Cc2cccnc2)C(=O)c2csnn2)c1 (centres undefined)	none
CCOc1ccc(C(=O)N/N=C(\c2ccccc2)c2ccccn2)cc1	GDH-TPI counter 32
O=C(O)c1ccccc1Nc1ccc([N+](=O)[O-])cc1	none
O=C(Cn1c(=O)n(Cc2ccco2)c(=O)c2cc(Cl)ccc21)NCC1CCCO1 (centres undefined)	none
COc1ccc(-c2nc(=S)c3c(n2CCN2CCOCC2)CC(C)(C)OC3)cc1	GDH-TPI counter 38
C/C(CC(=O)Nc1ccccn1)=N\NC(=O)c1ccc(C)cc1	RecA intein inh 47
Cc1cc(C)n2cc(CSc3ccc(Br)cc3)nc2n1	none
Cc1nc(N(C)C)c2sc(=S)n(C)c2n1	GDH-TPI counter 31
